Reference: a collection of fitness landscapes (doi:10.1126/science.1257360)
Over roughly 140,000 sequences, “enrichment ratio after two sorts for PhoP signalling” has its median near 0; the highest 2% begin near 11. Only a selection was taken, and the highest values are over-represented in it overall.

B1: PhoQ; a variant is named by its letters at X, in order, P23837 (parent)
chain: MKKLLRLFFPLSLRVRFLLATAAVVLVLSLAYGMVALIGYSVSFDKTTFRLLRGESNLFYTLAKWENNKLHVELPENIDKQSPTMTLIYDENGQLLWAQRDVPWLMKMIQPDWLKSNGFHEIEADVNDTSLLLSGDHSIQQQLQEVREDDDDAEMTHSVAVNVYPATSRMPKLTIVVVDTIPVELKSSYMVWSWFIYVLSANLLLVIPLLWVAAWWSLRPIEALAKEVRELEEHNRELLNPATTRELTSLVRNLNRLLKSERERYDKYRTTLTDLTHSLKTPLXXLQXXLRSLRSEKMSVSDAEPVMLEQISRISQQIGYYLHRASMRGGTLLSRELHPVAPLLDNLTSALNKVYQRKGVNISLDISPEISFVGEQNDFVEVMGNVLDNACKYCLEFVEISARQTDEHLYIVVEDDGPGIPLSKREVIFDRGQRVDTLRPGQGVGLAVAREITEQYEGKIVAGESMLGGARMEVIFGRQHSAPKDE

Variants of: B1
Experiment: enrichment ratio after two sorts for PhoP signalling (ratio (wild type AVST 3.29)); higher = more functional
Conditions: with PhoP (E. coli)
With VSTM the enrichment ratio was 14.3.
Variant VCTM has an enrichment ratio of 23.
For VFTM, the enrichment ratio was at most 0.25.
With NSTM the enrichment ratio was at most 0.25.
KCTM showed an enrichment ratio of at most 0.25.
In the case of VSWM, the enrichment ratio is reported as 2.15.
Work on EPCV yielded an enrichment ratio of at most 0.25.
PQFI showed an enrichment ratio of at most 0.25.
Work on IWAV yielded an enrichment ratio of at most 0.25.
With PCTF the enrichment ratio was at most 0.25.
RWFD showed an enrichment ratio of at most 0.25.
ACLQ showed an enrichment ratio of 11.6.
ACLR gave an enrichment ratio of 8.18.
Work on KCLQ yielded an enrichment ratio of at most 0.25.
ADLQ gave an enrichment ratio of 3.02.
With AILQ the enrichment ratio was 13.6.
VHLQ showed an enrichment ratio of at most 0.25.
For ASLQ, the enrichment ratio was 11.8.
Work on PLLQ yielded an enrichment ratio of at most 0.25.
With ALLQ the enrichment ratio was 14.7.
In the case of LQLQ, the enrichment ratio is reported as at most 0.25.
ASTA was tested, and the enrichment ratio was 9.73.
ASLR showed an enrichment ratio of 3.29.
FDLT showed an enrichment ratio of at most 0.25.
In the case of DGHY, the enrichment ratio is reported as at most 0.25.
FIKM was tested, and the enrichment ratio was at most 0.25.
HWCE showed an enrichment ratio of at most 0.25.
SDKP gave an enrichment ratio of at most 0.25.
For YSIR, the enrichment ratio was at most 0.25.
In the case of WSFS, the enrichment ratio is reported as at most 0.25.
KRRI was tested, and the enrichment ratio was at most 0.25.
Work on SLHA yielded an enrichment ratio of at most 0.25.
Work on IGLE yielded an enrichment ratio of at most 0.25.
Work on TPMA yielded an enrichment ratio of at most 0.25.
KSGA showed an enrichment ratio of at most 0.25.
Variant ELRR has an enrichment ratio of at most 0.25.
With FQKN the enrichment ratio was at most 0.25.
CNES showed an enrichment ratio of at most 0.25.
IDKS showed an enrichment ratio of at most 0.25.
With TVPS the enrichment ratio was at most 0.25.
Work on AQLQ yielded an enrichment ratio of 5.87.
Variant AKLQ has an enrichment ratio of 41.4.
In the case of GGLQ, the enrichment ratio is reported as 3.13.
MGLQ showed an enrichment ratio of 16.
Work on AYLQ yielded an enrichment ratio of 0.526.
Work on AGLQ yielded an enrichment ratio of 13.5.
TGLQ gave an enrichment ratio of 9.97.
Work on MGLR yielded an enrichment ratio of at most 0.25.
Variant MFLQ has an enrichment ratio of at most 0.25.
Work on TKLQ yielded an enrichment ratio of 6.41.
HKLQ showed an enrichment ratio of at most 0.25.
For ATLQ, the enrichment ratio was 11.5.
NIMF was tested, and the enrichment ratio was at most 0.25.
For YKKL, the enrichment ratio was at most 0.25.
With ESDI the enrichment ratio was at most 0.25.
PSMS showed an enrichment ratio of at most 0.25.
Variant WGKP has an enrichment ratio of at most 0.25.
Work on QAMN yielded an enrichment ratio of at most 0.25.
Variant VCTY has an enrichment ratio of at most 0.25.
Work on TCTY yielded an enrichment ratio of 14.7.
HVTY was tested, and the enrichment ratio was at most 0.25.
With KCTY the enrichment ratio was at most 0.25.
SCTY was tested, and the enrichment ratio was 15.6.
LSTY was tested, and the enrichment ratio was at most 0.25.
In the case of DNQA, the enrichment ratio is reported as at most 0.25.
For WMWR, the enrichment ratio was at most 0.25.
Work on GEYP yielded an enrichment ratio of at most 0.25.
Work on DMMD yielded an enrichment ratio of at most 0.25.
With ACGA the enrichment ratio was at most 0.25.
Work on ACMK yielded an enrichment ratio of 17.8.
With ACMT the enrichment ratio was 10.1.
With ACVA the enrichment ratio was 3.46.
In the case of ACMG, the enrichment ratio is reported as 14.3.
In the case of ACVG, the enrichment ratio is reported as 4.01.
ACMW was tested, and the enrichment ratio was at most 0.25.
ACMR was tested, and the enrichment ratio was 1.61.
Work on ACGF yielded an enrichment ratio of 6.85.
For ACWF, the enrichment ratio was at most 0.25.
ACMA was tested, and the enrichment ratio was 34.1.
With ACMF the enrichment ratio was 14.4.
With PYWL the enrichment ratio was at most 0.25.
DKNN gave an enrichment ratio of at most 0.25.
FTRE was tested, and the enrichment ratio was at most 0.25.
For QRLI, the enrichment ratio was at most 0.25.
FFKH gave an enrichment ratio of at most 0.25.
NCDG gave an enrichment ratio of at most 0.25.
In the case of QIFY, the enrichment ratio is reported as at most 0.25.
Variant VWPM has an enrichment ratio of at most 0.25.
Variant ACMI has an enrichment ratio of 21.
In the case of ACMS, the enrichment ratio is reported as 8.75.
Variant ACIG has an enrichment ratio of 12.3.
Variant ACVC has an enrichment ratio of 1.02.
ACWQ gave an enrichment ratio of at most 0.25.
Work on ACMV yielded an enrichment ratio of 7.12.
ACMQ showed an enrichment ratio of 31.7.
With ACGG the enrichment ratio was 4.87.
WGDV gave an enrichment ratio of at most 0.25.
VHHQ showed an enrichment ratio of at most 0.25.
TTPE showed an enrichment ratio of at most 0.25.
For MDFT, the enrichment ratio was at most 0.25.
In the case of RPHC, the enrichment ratio is reported as at most 0.25.
NELR gave an enrichment ratio of at most 0.25.
Work on MQVH yielded an enrichment ratio of 2.29.
In the case of TPTT, the enrichment ratio is reported as at most 0.25.
SNAY gave an enrichment ratio of 14.8.
Work on SQQI yielded an enrichment ratio of 2.33.
With SLQI the enrichment ratio was 5.02.
With SNCE the enrichment ratio was at most 0.25.
In the case of SQCE, the enrichment ratio is reported as 24.1.
Work on NQCE yielded an enrichment ratio of at most 0.25.
With DNQN the enrichment ratio was at most 0.25.
SNQI gave an enrichment ratio of 12.5.
In the case of SPAY, the enrichment ratio is reported as at most 0.25.
DMQI showed an enrichment ratio of at most 0.25.
SNYI was tested, and the enrichment ratio was 0.257.
DNQI gave an enrichment ratio of 22.9.
Variant REHF has an enrichment ratio of at most 0.25.
For APRY, the enrichment ratio was at most 0.25.
Work on WCFP yielded an enrichment ratio of at most 0.25.
VRKW was tested, and the enrichment ratio was at most 0.25.
In the case of HDVL, the enrichment ratio is reported as at most 0.25.
SLKT was tested, and the enrichment ratio was at most 0.25.
Variant PVHR has an enrichment ratio of at most 0.25.
For GYTV, the enrichment ratio was at most 0.25.
Variant YWVH has an enrichment ratio of at most 0.25.
HHYP was tested, and the enrichment ratio was at most 0.25.
For SQCA, the enrichment ratio was 8.55.
With SNDH the enrichment ratio was at most 0.25.
For SNCI, the enrichment ratio was 21.8.
With SNCA the enrichment ratio was 16.8.
Work on SNSA yielded an enrichment ratio of 13.1.
With SQTH the enrichment ratio was 3.03.
In the case of SRSA, the enrichment ratio is reported as at most 0.25.
SNHF gave an enrichment ratio of at most 0.25.
SQSA gave an enrichment ratio of 3.01.
In the case of SQCK, the enrichment ratio is reported as 9.83.
In the case of SQCI, the enrichment ratio is reported as 15.6.
SNHI was tested, and the enrichment ratio was at most 0.25.
DNPA gave an enrichment ratio of at most 0.25.
ILGQ gave an enrichment ratio of at most 0.25.
Variant SFVQ has an enrichment ratio of at most 0.25.
YVYP was tested, and the enrichment ratio was at most 0.25.
With FFCP the enrichment ratio was at most 0.25.
LDYA was tested, and the enrichment ratio was at most 0.25.
For SSGD, the enrichment ratio was at most 0.25.
SILH was tested, and the enrichment ratio was 3.1.
SICV was tested, and the enrichment ratio was 16.6.
SQTM was tested, and the enrichment ratio was 6.18.
In the case of SSGM, the enrichment ratio is reported as 13.4.
SSWM gave an enrichment ratio of 6.76.
With SICI the enrichment ratio was 21.
KYCV was tested, and the enrichment ratio was at most 0.25.
Work on SSTM yielded an enrichment ratio of 21.4.
SSPM was tested, and the enrichment ratio was 0.954.
Variant SITW has an enrichment ratio of 4.
Variant SICE has an enrichment ratio of 1.33.
DMMP gave an enrichment ratio of at most 0.25.
For NRRM, the enrichment ratio was at most 0.25.
YLRW was tested, and the enrichment ratio was at most 0.25.
TKFH was tested, and the enrichment ratio was at most 0.25.
With LSNL the enrichment ratio was at most 0.25.
Variant EACR has an enrichment ratio of at most 0.25.
Variant HEFW has an enrichment ratio of at most 0.25.
LKYV showed an enrichment ratio of at most 0.25.
In the case of TSVM, the enrichment ratio is reported as 3.12.
KYCS gave an enrichment ratio of at most 0.25.
PLTM gave an enrichment ratio of at most 0.25.
In the case of WLTM, the enrichment ratio is reported as at most 0.25.
SIAM showed an enrichment ratio of 20.8.
KSVM was tested, and the enrichment ratio was at most 0.25.
For SICA, the enrichment ratio was 8.12.
For SLTM, the enrichment ratio was 12.5.
For KYAM, the enrichment ratio was at most 0.25.
With SICS the enrichment ratio was 16.9.
In the case of SIMD, the enrichment ratio is reported as 4.7.
SSVM showed an enrichment ratio of 17.6.
DEHQ showed an enrichment ratio of at most 0.25.
With SHVQ the enrichment ratio was at most 0.25.
KNSF was tested, and the enrichment ratio was at most 0.25.
Work on EDWM yielded an enrichment ratio of at most 0.25.
PVLM was tested, and the enrichment ratio was at most 0.25.
LLTM showed an enrichment ratio of at most 0.25.
Work on VLTM yielded an enrichment ratio of at most 0.25.
TLTM gave an enrichment ratio of 19.
SIWM was tested, and the enrichment ratio was at most 0.25.
FIGM gave an enrichment ratio of at most 0.25.
With SICG the enrichment ratio was 22.
For KYCG, the enrichment ratio was at most 0.25.
For SIGM, the enrichment ratio was 9.86.
SICK was tested, and the enrichment ratio was 14.6.
Variant FICK has an enrichment ratio of at most 0.25.
Variant FICM has an enrichment ratio of 12.9.
Variant WICG has an enrichment ratio of at most 0.25.
With NHYV the enrichment ratio was at most 0.25.
EHWN showed an enrichment ratio of at most 0.25.
